VACV Venus inh – vaccinia inhibition (Venus reporter). AID 720580. Potency, µM (titrated, usually from 36.5 µM), most hits filed as inhibitors. actives 0.46% (n = 330,000). Vaccinia virus Venus reporter expression, fluorescence; calls by dose curve; tested in A549 cells; note: nearly all actives have a fitted effect of over 30% in size
AMA1 RON2 block – inhibitors of Plasmodium falciparum AMA1-RON2 interaction; AlphaScreen AMA1-biotinylated RON2 peptide binding; Potency, µM (top dose mostly 58.2 µM), hits mostly inhibitors; actives 0.2% (n = 360,000); note: nearly all actives have a fitted effect of over 45% in size
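AMA1 (3D7) with his tag at 25 nM final met compounds first, then biotinylated RON2 peptide at 25 nM; detection used donor plus acceptor beads, 10 µg/mL apiece, read by AlphaScreen after 30 min at room temperature.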
Pf growth 96h – inhibits malaria parasite growth, 96 h. P. falciparum luciferase reporter growth, 96 h. Potency, µM (top dose mostly 28.7 µM), usual class: inhibitors. actives 6.9% (n = 320,000)
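Luminescence readout: decreased luciferase signal marks inhibited growth of reporter-expressing P. falciparum in infected red cells (2% hematocrit, 0.05% parasitemia final), exposed to compound two generations (96 h, 37 C, 5% CO2).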
Pf growth 48h – P. falciparum growth inhibition at 48 hours (one generation). P. falciparum luciferase growth in erythrocytes, 48 h. Potency, µM (highest dose often 28.7 µM), usual class: inhibitors. actives 5.9% (n = 310,000). AID 504832
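Luminescence readout; reporter = integrated firefly luciferase in P. falciparum. RBC culture at 2% hematocrit, 0.1% parasitemia final, 37 C/5% CO2; decreased signal taken as growth inhibition.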
VACV mCherry inh – vaccinia inhibition (mCherry reporter); actives 0.63% (n = 310,000); Vaccinia virus mCherry reporter infection, fluorescence; Potency, µM (top dose mostly 36.5 µM), hits mostly inhibitors; calls by dose curve; tested in A549 cells; note: nearly all actives have a fitted effect of over 35% in size
Each line names hits and unclear results; the compound was inactive in the other large screens. This is a sample that favours compounds with a hit; in the whole collection about 8.7% have one here. Unless noted, calls come from the whole dose curve; as a rule, active = well fitted curve in the direction sought with a large enough effect; inconclusive = small, poorly fitted or top-dose-only effect, or another doubt; inactive = no such curve, though single readings can be large; an effect the other way counts as inactive or inconclusive.

COC(=O)c1cc2sccc2n1CC(=O)Nc1cccc(SC)c1	Pf growth 96h 3.3µM
CN(CCOc1ccccc1)Cc1ccccc1	none (no result: Pf growth 96h, Pf growth 48h)
CC(C)Nc1cc(C(F)(F)F)nc(-c2ccccn2)n1	Pf growth 96h 4.1µM, Pf growth 48h 5.2µM (no result: VACV Venus inh, VACV mCherry inh)
COc1ccc(S(=O)(=O)N2CC3CCCN3c3cc(C(F)(F)F)ccc32)cc1 (stereo not given)	Pf growth 96h inconclusive, Pf growth 48h inconclusive (no result: VACV Venus inh, VACV mCherry inh)
CCC(C)NC(=O)c1cn(CC)c2cc(N3CCN(C(=O)c4ccco4)CC3)c(F)cc2c1=O (stereo not given)	VACV Venus inh inconclusive, Pf growth 96h 4.1µM, Pf growth 48h 5.9µM, VACV mCherry inh 5µM
CCCNC1=C(N(C(C)=O)c2cccc(F)c2)C(=O)c2ccccc2C1=O	VACV Venus inh 13µM, VACV mCherry inh 14µM
Cc1ccc(-n2nc(C(=O)Nc3ccc(F)cc3Cl)c(=O)n(C)c2=O)cc1	none (no result: AMA1 RON2 block, Pf growth 96h, Pf growth 48h)
COc1ccc(CCn2c(N)c(C#N)c3nc4ccccc4nc32)cc1OC	Pf growth 48h 5.9µM (no result: VACV mCherry inh)
COc1cc(C(F)(F)F)nc(-c2ccccn2)n1	none
CN(C)C(=O)Oc1ccc(OCc2n(C)c3ccccc3[n+]2C)cc1	Pf growth 96h 2.3µM, Pf growth 48h inconclusive
FC(F)(F)c1cc(Sc2ccccc2)nc(-c2ccccn2)n1	Pf growth 96h inconclusive (no result: VACV Venus inh, VACV mCherry inh)
COc1ccc(NC(=O)CC2C(=O)N(c3cccc(C)c3)C(=O)N2Cc2cccnc2)cc1 (stereo not given)	none (no result: AMA1 RON2 block, Pf growth 96h, Pf growth 48h)
COc1cn(CC(=O)Nc2cccc(C)c2)c(CN2CCCCC2)cc1=O	none (no result: AMA1 RON2 block, Pf growth 96h, Pf growth 48h)
CCCCCn1c(=O)[nH]c2cc(C(=O)N3CCN(c4ccc(F)cc4)CC3)ccc2c1=O	none (no result: Pf growth 96h, Pf growth 48h)
Cc1cc(F)ccc1Oc1cc(NN2CCCCC2)c([N+](=O)[O-])cc1[N+](=O)[O-]	Pf growth 96h inconclusive, VACV mCherry inh inconclusive
O=C(Nc1ccccc1C(=O)OCc1cc(=O)n2ccsc2n1)c1ccc(Cl)cc1	none (no result: AMA1 RON2 block, Pf growth 96h, Pf growth 48h)
CC(C)(C)C(=O)N1CCN(c2ccc([N+](=O)[O-])c(-n3nc(-c4ccccc4)c4ccccc4c3=O)c2)CC1	Pf growth 96h 9.3µM, Pf growth 48h 5.2µM
COc1cc2[nH]c(=O)n(CCCCCC(=O)N3CCN(c4ccc(Cl)cc4)CC3)c(=O)c2cc1OC	VACV mCherry inh inconclusive (no result: AMA1 RON2 block, Pf growth 96h, Pf growth 48h)
COc1cc2[nH]c(=O)n(Cc3ccccc3Cl)c(=O)c2cc1OC	Pf growth 96h 4.7µM (no result: VACV Venus inh, VACV mCherry inh)
COc1cccc(CNC(=O)CCC2CCCN(C(=O)c3ccccc3N(C)C)C2)c1 (stereo not given)	Pf growth 96h inconclusive, Pf growth 48h inconclusive
Cc1n[nH]c(C)c1S(=O)(=O)N1CCN(c2ccccn2)CC1	none (no result: VACV mCherry inh)
Cc1cc(N2C(=O)C3CCCN3C2c2cccc(Cl)c2)no1 (stereo not given)	VACV Venus inh inconclusive, Pf growth 96h 4.7µM
CCCCCCNc1nc(OC)nc(N2CC3CC(C2)c2cccc(=O)n2C3)n1 (stereo not given)	Pf growth 48h 8.28µM
C=C1NN(Cc2ccccc2)C(=O)N1c1ccc(OCc2ccccc2)cc1	none (no result: AMA1 RON2 block, Pf growth 96h, Pf growth 48h)
COc1cccc(C(=O)NC(=NCCc2c[nH]c3ccc(OC)cc23)Nc2nc(C)cc(C)n2)c1	none (no result: AMA1 RON2 block, Pf growth 96h, Pf growth 48h)
Cc1nccn1Cc1ccc(Cl)nc1	Pf growth 96h inconclusive, Pf growth 48h 10.4µM
COc1ccc(C(=O)NC(=S)NNC(=O)[C@H]2C[C@@H]2c2ccccc2)cc1OC	Pf growth 96h 1.5µM, Pf growth 48h inconclusive
CCOC(=O)c1ccc(-c2ccc3[nH]c4ccccc4c(=O)c3c2)cc1F	Pf growth 96h 5.22µM, Pf growth 48h inconclusive
Cc1cc(N2C(=O)C3CCCN3C2c2sccc2C)no1 (stereo not given)	none (no result: VACV Venus inh, VACV mCherry inh)
FC(F)(F)c1cc(Nc2ccccc2)nc(-c2ccccn2)n1	Pf growth 96h inconclusive, Pf growth 48h 2.9µM (no result: VACV Venus inh, VACV mCherry inh)
CCC(=O)N1CCc2cc(Br)cc(S(=O)(=O)N3CCCC(C(=O)Nc4ccc(C(C)C)cc4)C3)c21 (stereo not given)	none (no result: AMA1 RON2 block, Pf growth 96h, Pf growth 48h)
Cc1ccc(-c2cn3cccnc3n2)cc1NC(=O)c1ccc(Br)o1	Pf growth 96h inconclusive (no result: VACV Venus inh, VACV mCherry inh)
CCOc1ccc(CNC(=O)c2cnc3c(C)cccn3c2=O)cc1	none (no result: AMA1 RON2 block, Pf growth 96h, Pf growth 48h)
COc1cccc(Oc2cc(NN3CCCCC3)c([N+](=O)[O-])cc2[N+](=O)[O-])c1OC	VACV Venus inh inconclusive, AMA1 RON2 block inconclusive, Pf growth 96h inconclusive, VACV mCherry inh inconclusive
C=CCn1c(=N)n(CC(=O)c2ccc(Br)s2)c2ccccc21	Pf growth 96h 13.1µM, Pf growth 48h 11.7µM (no result: VACV Venus inh, VACV mCherry inh)
COc1ccc(NC(=O)CC2Oc3ccc(C)cc3NC2=O)cc1Cl (stereo not given)	none (no result: AMA1 RON2 block, Pf growth 96h, Pf growth 48h)
CCC[N+]12CCC(CC1)C(=C(c1ccccc1)c1ccccc1)C2	Pf growth 96h inconclusive, Pf growth 48h 1.3µM
CCOC(=O)c1c[nH]c2c(Cl)ccc(Cl)c2c1=O	VACV Venus inh inconclusive (no result: VACV mCherry inh)

High-throughput results as filed in PubChem BioAssay.
